Only some compounds are listed: those with a hit (about 2.9% of all), similar ones and a draw of the others.
KDM5B inhibitor = KDM5B demethylase inhibition. Q9UGL1. KDM5B demethylase, FDH-coupled NADH fluorescence (FDH is formaldehyde dehydrogenase). Potency, µM (doses to about 57.7 µM), most hits filed as inhibitors. 220,000 compounds, 2.6% hits. AID 1347165; note: nearly all actives have a fitted effect of over 70% in size
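Compound dilutions met 200 nM (final) KDM5BΔAP for 10 min at room temperature before substrate addition. The substrate mix held 12.5 µM H3K4me3 with cofactors 25 µM α-ketoglutarate and 50 µM Fe²⁺. NADH signal gain over 30 min defined activity.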
SNCA expr inh = inhibitors of alpha-synuclein (SNCA) gene expression; HEK-293 SNCA-luciferase knock-in, luminescence, 24 h; Potency, µM (highest dose often 57.2 µM), most hits filed as inhibitors; 140,000 compounds, 0.17% hits; note: nearly all actives have a fitted effect of over 45% in size
SNCA viab count = cell viability loss counter-screen; Potency, µM (top dose mostly 57.1 µM), actives largely listed as cytotoxic; AID 1671193; 150,000 compounds, 0.12% hits; HEK-293-SNCA-luc viability, GF-AFC fluorescence, 24 h; note: nearly all actives have a fitted effect of over 30% in size
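HEK-293-SNCA-luc cells (1500/well) plated 24 h, then exposed 24 h to a dilution series; GF-AFC added 30 min at 37C, fluorescence 405/540 nm; normalised to medium-only and DMSO wells, Hill fit.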
IP6K1 inhibitor = IP6K1 kinase inhibition; Q92551; IP6K1 kinase, ADP-Glo luminescence, 2 h; hits give low values; activity change, % (series mostly up to about 58 µM); 140,000 compounds, 0.81% hits; AID 1645851; in the data active = activity change below about -25%
Target sequence (Q92551 whole entry, looked up): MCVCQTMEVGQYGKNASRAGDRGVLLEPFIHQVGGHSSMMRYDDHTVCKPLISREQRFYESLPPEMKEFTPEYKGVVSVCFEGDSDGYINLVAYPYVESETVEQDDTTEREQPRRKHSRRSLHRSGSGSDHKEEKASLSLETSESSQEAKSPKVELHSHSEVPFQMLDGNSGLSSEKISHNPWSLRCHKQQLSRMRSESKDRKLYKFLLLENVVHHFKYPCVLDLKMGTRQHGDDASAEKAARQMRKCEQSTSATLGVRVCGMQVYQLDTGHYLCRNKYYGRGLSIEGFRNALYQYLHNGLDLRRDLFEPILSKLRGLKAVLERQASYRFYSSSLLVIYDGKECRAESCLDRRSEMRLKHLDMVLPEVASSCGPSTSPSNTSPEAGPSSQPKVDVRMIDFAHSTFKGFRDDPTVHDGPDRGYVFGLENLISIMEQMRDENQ
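ADP-Glo luminescence measures ADP made by human IP6K1 during a 2 h RT reaction with ATP/IP6 (mix at 1.3 mM/130 uM); top library doses 57.5 and 19.1 uM final.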
Hits are given with their value; n = inactive; u = inconclusive; x = no result given; ! = not confirmed by another sample. Unless noted, calls come from the whole dose curve; as a rule, active = well fitted curve in the direction sought with a large enough effect; inconclusive = small, poorly fitted or top-dose-only effect, or another doubt; inactive = no such curve, though single readings can be large; an effect the other way counts as inactive or inconclusive.

SMILES | KDM5B inhibitor | SNCA expr inh | SNCA viab count | IP6K1 inhibitor
N#Cc1ccc(CN2CCC(c3nc4ccc(F)cc4c(=O)[nH]3)CC2)cc1 | n | n | n | n
COc1cc2ncnc(NCc3cc(F)ccc3F)c2cc1OC | n | x | x | x
COCCNC(=O)c1nc(-c2c(C)cccc2C)c2ccccn12 | 35µM | n | n | n
COCC(=O)N1CCCN(c2nc3ncccc3o2)CC1 | 28µM | n | n | n
CCCCCCNC(=O)Cc1csc2nc(C)c(-c3cc(C)n(-c4ccccc4OC)n3)c(=O)n12 | 28µM | n | n | n
Cc1ccc(SCCNC(=O)CC2C=CCC2)cc1C (stereo not drawn) | n | x | x | x
COC(=O)C1=C(C)N=C2SC=C(CC(=O)N(C)Cc3ccco3)N2C1c1ccc(Cl)cc1 (stereo not drawn) | 18µM | n | n | n
CCc1[nH]c2c(CNC(=O)C(C)O)cc(C)cc2c1C (stereo not drawn) | 32µM | n | n | n
CCc1ccccc1NC(=O)C(CC)Oc1ccccc1-c1nnc(-c2ccccc2)o1 (stereo not drawn) | n | 8.9µM | u | n
CCCn1c(C)cnc1CC1CCCN(Cc2cccc(OC)c2)C1 (stereo not drawn) | x | n | n | n
COc1ccc(C(=O)Nc2nc3c(s2)C[C@@H]2[C@](C)(CO)[C@H](O)CC[C@@]2(C)[C@@H]3CC(=O)N(C)Cc2ccccc2)cc1 | u | u | u | n
COCCNC(=O)C1CCCN1C(=O)c1cccc(-c2ccccn2)c1 (stereo not drawn) | x | u | n | n
O=C(NCc1ccc2c(c1)OCO2)c1ccc(-c2ccc(N3CCSCC3)nc2)cc1 | 28µM | n | n | n
COc1ccc(-c2nccn3cc(C(=O)NCCN4CCCCC4)nc23)cc1 | 20µM | n | n | n
COc1ccc(OCC2(C)COc3ccc(C(=O)Nc4ccn(C)n4)cc3N2)cc1 (stereo not drawn) | 32µM | u | u | n
C[S+](=O)([O-])NC1CCN(c2nc3ncccc3o2)CC1 | 35µM! | u | n | n
O=C1c2cnc(-c3ccccc3OCc3ccccc3)nc2OCCN1CC1CC1 | 32µM | n | n | n
O=C(/C=C/c1ccccc1)NC(O)C(=O)c1ccccc1 (stereo not drawn) | n | x | x | x
C=CCN1CCN(C(=O)c2nnn3cc(-c4ccccc4)[nH]c(=O)c23)CC1 | 28µM | n | n | n
O=C(NC1CCCc2c1[nH]c1ccccc21)c1ccco1 (stereo not drawn) | u | n | n | n
Cc1cn2nc(C(=O)Nc3cccc(F)c3C)cc2c(N2CCCC2)n1 | 25µM | n | u | n
COc1cccc(-c2cc(-c3ccc(=O)[nH]c3)c3cncn3c2)c1 | u | n | n | n
Cc1ccc(S(=O)(=O)c2nc(-c3ccccc3)oc2N2CCCCCC2)cc1 | n | n | n | n
CCCCN(CC)C(=O)c1nnn2cc(-c3ccc(Cl)cc3)[nH]c(=O)c12 | n | n | n | n
CCc1ccccc1-n1nc(-c2c(C)nc3scc(CC(=O)NCc4ccco4)n3c2=O)cc1C | 28µM | n | n | n
SMILES | KDM5B inhibitor | SNCA expr inh | SNCA viab count | IP6K1 inhibitor
Cc1noc2c(-c3cccnc3N3CCOCC3)cc(-c3ccccc3)nc12 | 35µM | n | n | n
CCC(C)NC(=O)C(NC(=O)c1ccc(C)cc1)C1CCN(C(=O)CC(C)(C)C)CC1 (stereo not drawn) | n | n | n | n
CC(=O)N1CCN(c2ccc3nnc(-c4ccccc4)n3n2)CC1 | x | x | x | n
COc1ccc(-c2nn(-c3ccccc3C)c(OC(C)=O)c2-c2ccc(NC(C)=O)cc2)cc1OC | 28µM | n | n | n
C[C@]1(CO)[C@H]2Cc3sc(-c4ccccc4)nc3[C@@H](CC(=O)O)[C@]2(C)CC[C@H]1O | 32µM | n | n | n
CCn1nc(C(=O)OCC(=O)Nc2cc(C(F)(F)F)ccc2Cl)c2ccccc2c1=O | n | x | x | x
Cn1nc(C2CCCN2)c2c(C(=O)N3CCOCC3)cc(C3CC3)nc21 (stereo not drawn) | u | n | n | n
CC(C)N1CC[C@@H]2[C@H]1C(=O)NC[C@H](CCC(=O)N1CCc3ccccc31)N2C | n | n | n | n
O=C(NCc1ccc(F)c(F)c1)c1ccc2nnc(-c3cccc(C(F)(F)F)c3)n2c1 | x | n | n | n
COc1cc(OC)cc(-c2nc(C3CC(=O)N(c4ccc(OC)c(OC)c4)C3)no2)c1 (stereo not drawn) | 28µM | n | n | n
COc1ccc(F)cc1-c1ncc2c(n1)OCCN(c1cccc(C(F)(F)F)c1)C2=O | 39.8µM | u | n | n
CCCN1CCN(CCNC(=O)c2cn3ccnc(-c4ccc(OC)cc4)c3n2)CC1 | 20µM | n | n | n
CCc1noc(CS(=O)(=O)Cc2cc(C)ccc2C)n1 | n | x | x | x
COc1ccc(-c2cc(C(=O)NCC(C)C)c3c(C4CCCN4)nn(C)c3n2)cc1 (stereo not drawn) | 50.1µM | n | n | n
COc1ccc(-c2noc(-c3nnn4c3COC(c3ccc(F)cc3)C4)n2)cc1OC (stereo not drawn) | 22µM | n | n | n
CCc1ccc(N2CC(c3noc(-c4ccccc4)n3)CC2=O)cc1 (stereo not drawn) | n | n | n | n
Cc1cc(C2CCC2)nc(N2C[C@@H](C)[C@@](C)(O)C2)n1 | 28µM | u | n | n
CS(=O)(=O)N1CCCCC1CCNc1nccc(-c2cccnc2)n1 (stereo not drawn) | 32µM | n | n | n
Cn1c(=O)c2c(nc(SCc3ccccc3)n2Cc2ccccc2)n(C)c1=O | n | x | x | x
O=C(NC1CCS(=O)(=O)C1)C1CCN(C2=NS(=O)(=O)c3ccccc32)CC1 (stereo not drawn) | n | x | x | x
Cc1ccc(-c2cccc(CN3CCCC3C(=O)N3CCOCC3)c2)cc1Cl (stereo not drawn) | x | x | x | n
CCN(CC)Cc1cc(-c2nc(C3CCOC3)no2)c(-c2ccccc2)o1 (stereo not drawn) | 25µM | n | n | n
CCc1noc(-c2cn(C3CCN(C(=O)C(C)Oc4cccc(Cl)c4)CC3)nn2)n1 (stereo not drawn) | n | n | n | n
CCCCN1CCN(C(=O)CCc2cc3ccc(C)cc3[nH]c2=O)CC1 | n | n | n | n
CC(C)N(C)C(=O)c1ccc(Cl)c(NC(=O)C2(C)CC2(Cl)Cl)c1 (stereo not drawn) | n | x | x | x
SMILES | KDM5B inhibitor | SNCA expr inh | SNCA viab count | IP6K1 inhibitor
O=C1CCN(C(=O)C2CCN(S(=O)(=O)c3cccs3)CC2)CCCCCCN1 | n | n | n | n
CC1=C[C@@H](CN2CCN(c3cnccn3)CC2)[C@H](C(C)C)C[C@H]1Cc1nnc(-c2cccnc2)o1 | 32µM | u | n | n
Cc1ccc(CN2C(=O)C(=O)c3cc(Br)cc(C)c32)cc1 | u | 22µM | u | n
Cc1ncc(CO)c(CN2CCC3(CC2)Cc2ccccc2CNC3=O)c1O | 71µM | n | n | n
CN(C)CCNC(=O)c1nc2nc(-c3ccccc3)c(-c3ccc(Cl)cc3)cc2n1C | 28µM | u | u | n
CCN1CCC2(CCC1=O)CN(Cc1noc(CC(C)C)n1)CCN2C (stereo not drawn) | n | n | n | n
COc1cc2cc(CN3CCC[C@H]3CO)c(-c3cccc(Cl)c3)nc2cc1OC | 25µM | n | n | n
COc1ccc(-c2cnc3[nH]cc(CC(=O)N4CCOCC4)c3c2)cn1 | u | n | n | n
O=C(NCc1ccc(F)cc1)[C@@H]1COCC(=O)N1Cc1ccc(F)cc1 | x | n | n | n
Cc1oc2cc(OC(=O)C3CC3)ccc2c(=O)c1-c1ccc(Cl)cc1 | n | x | x | x

Screens as filed in PubChem.
